An excerpt weighted towards active compounds, which were near 1.3% of everything screened.
GC-A act: GC-A (human) enzyme activation. P16066. HEK293 GC-A cells, cGMP TR-FRET, EC30 ANP; 0% at EC30 ANP, 100% saturating ANP. activation, % at 10 µM. hit rate 0.14% among 370,000. AID 1671463; in the data active means activation above about 40%
Target sequence (P16066 whole entry, looked up): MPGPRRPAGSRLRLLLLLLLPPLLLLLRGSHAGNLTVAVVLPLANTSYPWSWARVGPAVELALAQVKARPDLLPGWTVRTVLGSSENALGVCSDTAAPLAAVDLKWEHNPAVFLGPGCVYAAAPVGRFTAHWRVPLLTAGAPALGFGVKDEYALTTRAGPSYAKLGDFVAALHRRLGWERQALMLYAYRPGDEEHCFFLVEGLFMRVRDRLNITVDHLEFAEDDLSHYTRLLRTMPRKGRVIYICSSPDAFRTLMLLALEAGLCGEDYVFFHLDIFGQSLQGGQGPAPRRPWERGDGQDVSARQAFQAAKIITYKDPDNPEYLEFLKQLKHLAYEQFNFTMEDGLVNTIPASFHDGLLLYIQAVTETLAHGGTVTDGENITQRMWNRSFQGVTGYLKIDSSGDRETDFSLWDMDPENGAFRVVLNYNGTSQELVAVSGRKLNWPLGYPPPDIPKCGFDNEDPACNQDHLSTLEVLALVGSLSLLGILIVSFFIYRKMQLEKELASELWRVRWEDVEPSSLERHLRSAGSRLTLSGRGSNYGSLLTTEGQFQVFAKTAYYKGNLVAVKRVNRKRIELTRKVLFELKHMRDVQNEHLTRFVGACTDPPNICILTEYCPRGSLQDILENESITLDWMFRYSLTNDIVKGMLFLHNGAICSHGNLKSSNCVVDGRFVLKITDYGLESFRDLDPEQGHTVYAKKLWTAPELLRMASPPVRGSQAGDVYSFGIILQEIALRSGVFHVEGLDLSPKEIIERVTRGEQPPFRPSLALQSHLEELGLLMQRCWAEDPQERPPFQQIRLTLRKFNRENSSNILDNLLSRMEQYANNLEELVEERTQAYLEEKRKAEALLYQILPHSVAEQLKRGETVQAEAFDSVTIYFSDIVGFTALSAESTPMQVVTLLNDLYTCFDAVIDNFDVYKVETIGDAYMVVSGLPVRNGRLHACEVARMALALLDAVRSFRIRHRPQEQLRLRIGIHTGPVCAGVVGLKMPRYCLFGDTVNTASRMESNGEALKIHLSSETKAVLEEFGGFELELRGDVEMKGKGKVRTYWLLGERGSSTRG
HIF act: HIF pathway transcriptional activation. U2OS HRE-luciferase reporter, luminescence; normalized: DMSO 0%, desferrioxamine 100%. activation, % at 7.5 µM (by protocol). hit rate 0.32% among 300,000. AID 1910;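 active means mean activation of at least 10% of the iron chelator positive control signal, with at least half of replicates also reaching 10%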
KLK7 zymogen act: activators of human kallikrein-7 zymogen | hit rate 0.9% among 370,000 | purified proKLK7, EDANS-DABCYL substrate fluorescence; 100% is mature enzyme control, 0% vehicle | AID 652039 | activation, % at 7 µM | P49862;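 active means activation above the mean of all tested compounds plus 3 SD, computed per campaign excluding outliers beyond control limits, cut at about 13% in these data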
NPR2 activator: GC-B (human) receptor activation | activation, % at 10 µM | hit rate 0.11% among 370,000 | HEK293-GC-B cells, CNP EC30, cGMP TR-FRET; 0% at EC30 CNP, 100% saturating CNP;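 active means activation at 10 µM reaching about 35% in either raw or pattern-adjusted values, limit read from the data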
KLK7 act conf: confirmation of human kallikrein-7 zymogen activators. shares compounds with KLK7 zymogen act. purified proKLK7, EDANS-DABCYL substrate fluorescence; scaled: vehicle 0, mature enzyme 100. activation, % at 7 µM. hit rate 68% among 3,200;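 active means activation, as change over the incubation, above the mean of all tested compounds plus 3 SD, cut at about 13% in these data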
EDANS-DABCYL int: fluorescence interference counter-screen for KLK7 activators; activation, % at 7 µM; shares compounds with KLK7 zymogen act; hit rate 80% among 3,200; AID 686952; EDANS-DABCYL substrate fluorescence interference, no enzyme, 4 h; solvent 0%, active enzyme control 100%;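 active means activation above the all-compound mean plus 3 SD, ignoring values outside control-based bounds, cut at about 4.8% in these data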;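 further: value is the 4 h activation minus the activation read at time zero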
Numbers stand for hits; . = inactive; / = no result shown.

SMILES | GC-A act | HIF act | KLK7 zymogen act | NPR2 activator | KLK7 act conf | EDANS-DABCYL int
CC1(c2ccccc2)CC(=O)N(c2ccc(NC(=O)c3ccccn3)cc2Cl)C1=O (stereo not given) | . | / | / | . | / | /
COC(=O)[C@H](C(C)C)N(CCCc1cn(CC2CCCCC2)nn1)S(=O)(=O)c1ccc(F)cc1Br | . | / | . | . | / | /
CC(C)N(C(=O)[C@H]1C[C@H](CC(=O)NCCc2ccccn2)C(=O)N2CCc3c([nH]c4cc(-c5ccco5)ccc34)[C@]12C)C(C)C | . | / | 183.8 | . | 28.7 | 29.9
CCN1C(=O)c2cccc3c(S(=O)(=O)Nc4ccncc4)ccc1c23 | / | . | / | / | / | /
COc1ccc(Br)cc1/C=N/n1c(COc2ccccc2)n[nH]c1=S | . | . | . | . | / | /
CCn1c2ccccc2c2cc(NC(=O)CN3CCCC3)ccc21 | . | . | 81.9 | . | . | .
O=C(NNC(=O)C1CCCO1)c1ccccc1Cl (stereo not given) | . | . | . | . | / | /
O=C(NCCN1CCOCC1)c1cc(-c2ccccc2)on1 | . | . | . | . | / | /
CCCCn1nc2cc(C(=O)NCC3CC3)ccc2c1OCC | . | . | 18 | . | . | .
CCCCc1cc(=O)oc2c(CN3CCCC3)c(O)ccc12 | . | . | 77 | . | 65 | 74
COc1ccccc1-c1c(C)oc2c(CN3CCCC(C)C3)c(O)ccc2c1=O (stereo not given) | . | . | 44.6 | . | 71.5 | 68.9
C[C@@H]1[C@@H](O)C[C@@]2(C[C@H](O)c3ccccc3O2)O[C@H]1c1ccccc1 | . | / | . | . | / | /
CCCCNC(=O)C[C@H]1C[C@@]2(C(=O)OC)C(=C[C@H](C(C)(C)C)O[C@@H]2C)N(Cc2ccc(Cl)cc2Cl)C1=O | . | / | . | . | / | /
COC(=O)[C@H](C)NC(=O)c1cc2c(cn1)[nH]c1ccccc12 | . | . | . | . | / | /
Cc1cc(C)cc(NC(=O)c2ccc([N+](=O)[O-])o2)c1 | . | . | . | . | / | /
NC(=O)c1nsc(C(=O)N(c2ccccc2)C(C(=O)NC2CCCCC2)c2ccc(O)cc2)c1N (stereo not given) | . | . | 12.8 | . | . | 30.9
CC(C)(C)c1ccc(-c2nnc(SCC(=O)Nc3ccc4c(c3)OCCO4)n2-c2ccc(Cl)cc2)cc1 | . | / | . | . | / | /
CC1(C)C=C2C(N(CC3CC3)C(=N)N2C(=O)OCc2ccccc2)n2c(=O)n(-c3ccccc3)c(=O)n21 (stereo not given) | . | / | / | . | / | /
CCN(CC)CCN1C(=O)c2ccccc2NC1c1ccc(F)cc1 (stereo not given) | . | . | 91.5 | . | 37.0 | 34.5
O=C(Nc1c(-c2ccc(F)cc2)nc2ncccn12)c1ccc(F)cc1 | . | / | . | . | / | /
CCCCN(CC)CCCNC(=O)c1cc2cc3ccc(C)cc3nc2o1 | . | . | 22 | . | . | 13
CCc1ccc(CCNC(=O)OCCCN2CCC3(CCC(c4ccccc4)CC3)C2=O)cc1 (stereo not given) | . | / | . | . | / | /
CCOc1cccc(-c2cnc3cccnn23)c1 | . | / | 41.4 | . | 36.8 | 33.5
Cc1c(NC(=O)Nc2ccc(Cl)cc2)c(=O)n(-c2ccccc2)n1C | . | . | . | . | / | /
CCc1cc(=O)oc2c(CN3CCN(C)CC3)c(O)ccc12 | . | . | 38 | . | 72 | 71
SMILES | GC-A act | HIF act | KLK7 zymogen act | NPR2 activator | KLK7 act conf | EDANS-DABCYL int
COc1ccc(OC)c(/C=N/n2c(COc3ccccc3)n[nH]c2=S)c1 | . | . | 20 | . | 43 | 37
Cc1cc2[nH]c(=O)c(=O)[nH]c2cc1S(=O)(=O)NC1CCC(C)CC1 (stereo not given) | . | . | 14.8 | . | . | 4.1
Cc1ccc(-c2c(NC(=O)C3CC3)nc3ncccn23)cc1 | . | / | 23 | . | 30 | 35
C=CCNC(=O)CSc1ncc2c(n1)-c1c(csc1SC)CC2 | . | . | 46.4 | . | 59.0 | 68.8
CC1(C)CC(=O)C2=C(C1)OC(N)=C(C#N)C2c1ccccc1[N+](=O)[O-] (stereo not given) | . | . | 17.1 | . | . | 13.3
CCOC(=O)N1CCN(C(=O)c2cc3c(s2)-c2ccccc2OC3)CC1 | . | . | 31.9 | . | . | .
Cc1c(O)c(CN2CCCCC2)cc2c3c(c(=O)oc12)CCC3 | . | . | 44.4 | . | 72.9 | 76.5
O=C(Nc1cccc(NC(=O)c2ccc(-c3ccc(Br)cc3)o2)c1)c1ccco1 | . | . | 439.5 | . | 445.7 | 212.6
CCCCCCCNC(=O)COc1ccc2c(c1)C(=O)CC(C)(C)O2 | . | . | . | . | / | /
COc1ccc(NC(=O)Cc2nnc(SCC(=O)NC3CCCCC3)n2C)cc1 | . | . | . | . | / | /
O=c1oc2ccccc2cc1-c1ccc(O)cc1O | . | . | . | . | / | /
Cc1ccc(C2CC(=O)C(C=NCCN3CCN(C(=S)Nc4ccc(F)cc4)CC3)=C(O)C2)cc1 (stereo not given) | . | . | . | . | / | /
C#CCOc1c(Cl)cc(C2C3=C(CCCC3=O)N(CC(=O)O)C3=C2C(=O)CCC3)cc1OC | . | . | 16.4 | . | 72.0 | 80.0
CCN1CCN(c2cc3c(nn2)Oc2ccccc2N3C)CC1 | . | . | 61 | . | 70 | 67
CCC(=O)Oc1c(C(=O)CC)cc2c(C)cc(=O)oc2c1C | . | . | 539.7 | . | 810.3 | 812.2
COc1ccccc1-c1nnc(SC2CCc3ccccc3NC2=O)s1 (stereo not given) | . | . | 12.9 | . | . | 6.3
CCN1C(=O)c2cccc3c(S(=O)(=O)NC(Cc4ccccc4)C(=O)O)ccc1c23 (stereo not given) | . | . | 51.3 | . | 65.5 | 67.2
CN1C(=O)c2cc(NC(=O)Nc3ccccc3F)ccc2OC[C@H]2O[C@@H](CC(=O)NCc3ccc(-c4ccccc4)cc3)CC[C@@H]21 | . | / | . | . | / | /
Cc1ccccc1C(=O)N1CCC(C(=O)N2CCN(c3ncccn3)CC2)CC1 | . | / | . | . | / | /
C[C@H]1COc2cc(F)ccc2S(=O)(=O)N1C | . | / | . | . | / | /
COC1=C[C@H](C(=O)NCc2ccc(Br)cc2)[C@H](C)[C@@H](c2ccccc2)CC1=O | . | / | . | . | / | /
N#CC1=C(N)Oc2cc(O)c(Cl)cc2C1c1ccccc1F (stereo not given) | . | . | 15.8 | . | . | .
COc1cc(OC)cc(C(C)c2ccc(C)cc2)c1 (stereo not given) | . | / | / | . | / | /
Cc1[nH]n(-c2ccccc2)c(=O)c1C(C[N+](=O)[O-])c1ccc(Br)cc1 (stereo not given) | . | . | . | . | / | /
COc1ccc(S[C@]2(C(=O)N(C)C)CC(=O)N(C(=O)C3CC3)[C@@H]2c2ccc(OC)cc2)cc1 | . | / | . | . | / | /
C=C(C)COc1cc2oc(=O)c(CC(=O)N3C[C@H]4C[C@@H](C3)c3cccc(=O)n3C4)c(C)c2cc1Cl | . | . | 15.7 | . | 24.0 | 25.4
CN1CCSc2ccc(C(=O)Nc3cc(F)ccc3F)cc21 | . | . | 16 | . | . | 12

Screens as filed in PubChem BioAssay.
